# Measured values published in the supplement of paper PMC9135407.
# Values joined by “and” are separate entries in the source; they are usually repeats but may differ in a detail not shown here. Equal values may be shown once. Where a name gives a salt, the structure may show the parent alone. In all, about 5,800 compounds went through this assay and about 620 (11%) showed activity. The full list was thinned out, with actives kept by preference. A number with no mark means an inactive call.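 Rule for the calls: active = score above a cut-off or among the top three wells of a plate; in these data no inactive exceeds 0.85.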
# Tested on: primary human hepatic stellate cells (donor 1)
# Experiment: scaled lipid accumulation score (0 = DMSO-like, 1 = nortriptyline-like); higher = stronger HSC inactivation (lipid re-accumulation), active = hit call of the paper
# Conditions: 48 h
# [1] = library stock concentration: 10 mM
# [2] = library stock concentration: 80 uM
# [3] = library stock concentration: 400 uM
# [4] = library stock concentration: 2 mM
# [5] = library stock concentration: 3.33 mM
# [6] = library stock concentration: 1 mM
compound,measurement,setting,value
O=C1NCN(c2ccccc2)C12CCN(CCCC(c1ccc(F)cc1)c1ccc(F)cc1)CC2 [Fluspirilen],scaled lipid accumulation score,,≤ 0
O=C1NCN(c2ccccc2)C12CCN(CCCC(c1ccc(F)cc1)c1ccc(F)cc1)CC2 [Fluspirilene],scaled lipid accumulation score,[1],1.02 (active)
CCNC(=O)N1CCN(CCCC(c2ccc(F)cc2)c2ccc(F)cc2)CC1 [Amperozide hydrochloride],scaled lipid accumulation score,[1],0.661
O=C(Nc1ccc(C(F)(F)F)cn1)N1CCN(c2ncccc2C(F)(F)F)CC1,scaled lipid accumulation score,[1],0.012
CCCC[C@@H](C)/C=C(C)/C=C(\C)C(=O)NC1=C[C@@](O)(/C=C/C=C/C=C/C(=O)NC2=C(O)CCC2=O)[C@@H]2O[C@@H]2C1=O [Manumycin A],scaled lipid accumulation score,library stock concentration: 9.1 mM,0.793
COc1cc2ncnc(Nc3ccc(F)c(Cl)c3)c2cc1OCCCN1CCOCC1,scaled lipid accumulation score,[2],≤ -0.003
same,scaled lipid accumulation score,[3],≤ -0.009
same,scaled lipid accumulation score,[4],0.19
same,scaled lipid accumulation score,[1],0.65
C=CC(=O)Nc1cc2c(Nc3ccc(F)c(Cl)c3)ncnc2cc1C#CC(C)(C)N1CCN(C)CC1,scaled lipid accumulation score,[3],0.879 (active)
"COc1cc2ncnc(Nc3ccc(F)c(Cl)c3)c2cc1OCCCN1CCOCC1 [Gefitinib (ZD1839, Iressa) (10 mM)]",scaled lipid accumulation score,[1],0.94 (active)
C=CC(=O)Nc1cc2c(Nc3ccc(F)c(Cl)c3)ncnc2cc1OCCCN1CCOCC1 [listing 1 of 2 here],scaled lipid accumulation score,[1],0.983 (active)
"COc1cc2ncnc(Nc3ccc(F)c(Cl)c3)c2cc1OCCCN1CCOCC1 [Gefitinib (ZD1839, Iressa) (2 mM)]",scaled lipid accumulation score,[4],0.864 (active)
"COc1cc2ncnc(Nc3ccc(F)c(Cl)c3)c2cc1OCCCN1CCOCC1 [Gefitinib (ZD1839, Iressa) (0.4 mM)]",scaled lipid accumulation score,[3],0.081
COc1cc2ncnc(Nc3ccc(F)c(Cl)c3)c2cc1OCCCN1CCOCC1 [Gefitinib (ZD1839)] [listing 1 of 2 here],scaled lipid accumulation score,[1],1.05 (active)
COc1cc2ncnc(Nc3ccc(F)c(Cl)c3)c2cc1OCCCN1CCOCC1 [Gefitinib],scaled lipid accumulation score,library stock concentration: 4.5 mM,0.19
C=CC(=O)Nc1ccc2ncnc(Nc3cccc(Br)c3)c2c1,scaled lipid accumulation score,[5],0.014
same,scaled lipid accumulation score,[1],0.802
COc1cc2ncnc(Nc3ccc(F)c(Cl)c3)c2cc1OCCCN1CCOCC1 [Gefitinib (ZD1839)] [listing 2 of 2 here],scaled lipid accumulation score,[5],0.43
C=CC(=O)Nc1cc2c(Nc3ccc(F)c(Cl)c3)ncnc2cc1OCCCN1CCOCC1 [listing 2 of 2 here],scaled lipid accumulation score,[2],0.045
same,scaled lipid accumulation score,[3],≤ -0.009 and ≤ -0.005
same,scaled lipid accumulation score,[4],0.07 and ≤ -0.005
same,scaled lipid accumulation score,[1],0.314
CC(=O)OCC(=O)[C@@]1(O)[C@H](OC(C)=O)C[C@H]2[C@@H]3CCC4=CC(=O)C=C[C@]4(C)[C@@]3(F)[C@@H](O)C[C@@]21C [Triamcinolone diacetate],scaled lipid accumulation score,[1],≤ 0
COc1ncc(-c2ccc3nccc(-c4ccnnc4)c3c2)cc1NS(=O)(=O)c1ccc(F)cc1F,scaled lipid accumulation score,[2],≤ -0.009
same,scaled lipid accumulation score,[3],≤ -0.009
same,scaled lipid accumulation score,[4],≤ -0.009
same,scaled lipid accumulation score,[5],0.066
same,scaled lipid accumulation score,[1],0.479 and 0.24
O=C(Nc1ccccc1)C12CC1C(=NO)c1ccccc1O2 (configuration not stated),scaled lipid accumulation score,[1],≤ -0.006
Clc1cccc(Nc2nnc(-c3ccccc3)c3ccccc23)c1,scaled lipid accumulation score,[1],0.162
same,scaled lipid accumulation score,library stock concentration: 15.1 mM,0.258
CCCCCCCCCC(=O)N[C@H](CN1CCOCC1)[C@H](O)c1ccccc1 (racemic) [DL-threo-PDMP (hydrochloride)],scaled lipid accumulation score,[6],0.001
CCCn1c(=O)c(C)cn2nc(N)nc12,scaled lipid accumulation score,[1],≤ 0 and 0.03
C=C1CC[C@@H]2[C@](C)(CO)[C@H](O)CC[C@@]2(C)[C@@H]1C/C=C1/C(=O)OC[C@H]1O [Andrographolide],scaled lipid accumulation score,[5],0.094
same,scaled lipid accumulation score,[1],0.785
C[C@@H]1C[C@H]2[C@@H]3C[C@H](F)C4=CC(=O)C(Cl)=C[C@]4(C)[C@@]3(F)[C@@H](O)C[C@]2(C)[C@@]1(O)C(=O)CO,scaled lipid accumulation score,[1],≤ 0
CC1(C)S[C@@H]2[C@H](NC(=O)[C@H](N)c3ccc(O)cc3)C(=O)N2[C@H]1C(=O)O,scaled lipid accumulation score,[1],0.145
CC1(C)S[C@@H]2[C@H](NC(=O)[C@H](N)c3ccc(O)cc3)C(=O)N2[C@H]1C(=O)O [Amoxicillin],scaled lipid accumulation score,,0.056
same,scaled lipid accumulation score,[5],≤ 0
same,scaled lipid accumulation score,[1],0.044 and ≤ 0
CC1(C)S[C@@H]2[C@H](NC(=O)[C@H](N)c3ccc(O)cc3)C(=O)N2[C@H]1C(=O)O [Amoxicillin Sodium],scaled lipid accumulation score,[5],≤ 0
same,scaled lipid accumulation score,[1],≤ 0
O=C(CCC/C=C\C[C@@H]1C(/C=C/[C@@H](O)COc2cccc(C(F)(F)F)c2)[C@H](O)C[C@@H]1O)NC(CO)CO (some centres not stated) [Fluprostenol serinol amide],scaled lipid accumulation score,[6],≤ 0
"c1ccc(C2CN3CCSC3=N2)cc1 (single isomer, unassigned; (-)) [(-)-Tetramisole hydrochloride]",scaled lipid accumulation score,[1],≤ -0.055
CCCCC(C)(O)C/C=C/[C@H]1[C@H](O)CC(=O)[C@@H]1CCCCCCC(=O)OC (some centres not stated) [Misoprostol],scaled lipid accumulation score,[6],≤ 0
same,scaled lipid accumulation score,library stock concentration: 5.2 mM,≤ 0
CCCCC[C@H](O)/C=C/[C@@H]1[C@@H](CCCCCCC(=O)O)[C@H](O)C[C@@H]1O [11.beta.-Prostaglandin F1.beta.],scaled lipid accumulation score,[6],≤ 0
COc1cc2ncnc(Nc3ccc(F)c(Cl)c3)c2cc1OCCCN1CCOCC1 [Iressa],scaled lipid accumulation score,[1],0.9 (active)
CC(C)[C@H](O)C(=O)O [(S)-(+)-2-hydroxy-3-Methylbutyric Acid],scaled lipid accumulation score,[6],≤ 0
Cc1cc(C)c(/C=C2\C(=O)Nc3ccccc32)[nH]1 [VEGF Receptor 2 Kinase Inhibitor III],scaled lipid accumulation score,[5],≤ 0
Cc1cc(C)c(/C=C2\C(=O)Nc3ccccc32)[nH]1,scaled lipid accumulation score,[6],≤ 0
same,scaled lipid accumulation score,[1],≤ 0 and 0.011
CN(C)c1ccc(/C=C2/C(=O)Nc3ccccc32)cc1,scaled lipid accumulation score,[1],≤ 0 and 0.041
same,scaled lipid accumulation score,library stock concentration: 18.9 mM,0.01
Cc1cc(C)c(/C=C2\C(=O)Nc3ccccc32)[nH]1 [Semaxanib (SU5416)],scaled lipid accumulation score,[5],≤ 0
same,scaled lipid accumulation score,[1],0.145
